# Screening results from PubChem BioAssay.
# Sampled rows, rich in hits. Any-hit rate of the full collection: about 0.9%.
# Six1-Eya2 inh – qHTS Assay for Inhibitors of the Six1/Eya2 Interaction. Homeobox protein SIX1 (Homo sapiens) + Protein phosphatase EYA2 (Homo sapiens), …. AlphaScreen GST-Six1/His-Eya2 binding, biochemical; hits give low values. activity change, % (no concentration beside the values). actives 0.56% (n = 360,000); in the data active means activity change below about -65%; inconclusive means mostly about -30% to -63%
#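 Homogeneous AlphaScreen proximity assay pairing GST-Six1 with His-tagged Eya2 (added as 5X mix: 250 nM and 500 nM) in 50 mM Tris pH 8.0, 300 mM NaCl, 1 mM TCEP. Glutathione donor and nickel acceptor beads; 1 h, 37 °C, dark.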
# L3MBTL1 inh-1 – qHTS Assay for the Inhibitors of L3MBTL1. Lethal(3)malignant brain tumor-like protein 1 (Homo sapiens), Q9Y468. AlphaScreen L3MBTL1–H3K9me1 peptide binding. Potency, µM (doses to about 57.1 µM), usual class: inhibitors. actives 0.66% (n = 230,000). AID 485360, 2010; further: nearly all actives have a fitted effect of over 60% in size
#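 AlphaScreen proximity signal between nickel-chelate acceptor and streptavidin donor beads (final 10 ug/mL) reports binding of 50 nM L3MBTL1 to 75 nM biotin-H3 K9me1 peptide; complex incubated with compounds 30 min at room temperature; cefsulodin titration as control.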
# CtBP-E1A blk – qHTS Assay for Inhibitors of the CtBP/E1A Interaction; AlphaScreen GST-E1A/His-CtBP binding, 1536-well; hits give low values; activity change, % (no concentration beside the values); actives 0.49% (n = 340,000); in the data active means activity change below about -65%; inconclusive means mostly about -30% to -63%
#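 In 5 uL wells, 23 nL compound meets equimolar GST-E1A and His-CtBP (5X stock 125 nM each) for 2 h, 37 °C. Beads (5X, 50 ug/mL) then 1 h, 37 °C, dark.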
# Eya2 inh – qHTS Assay for Inhibitors of the Phosphatase Activity of Eya2; AID 488837, 2010; Protein phosphatase EYA2 (Homo sapiens), O00167; actives 0.006% (n = 330,000); recombinant Eya2, OMFP fluorescence dephosphorylation (OMFP is methylfluorescein phosphate); Potency, µM (series often up to 76.9 µM), hits mostly inhibitors
#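 Eya2 (0.2 uM) preincubated 10 min at ambient with compound, then OMFP substrate added at 50 uM; 10 min reaction in 50 mM HEPES pH 7.5, 50 mM NaCl, 5 uM MgCl2, 0.05% BSA, 1 mM DTT. Fluorescence read at Ex 485/Em 525 nm.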
# B2AR arrestin – qHTS assay of beta-arrestin-biased ligands of beta2-adrenergic receptor; beta-arrestin recruitment to beta2AR, cell-based reporter; AID 492947, 2010; Beta-2 adrenergic receptor (Homo sapiens), P07550; Potency, µM (titrated, usually from 46.1 µM), actives largely listed as activators; actives 0.02% (n = 330,000); further: nearly all actives have a fitted effect of over 65% in size
# Target sequence (P07550 whole entry, looked up): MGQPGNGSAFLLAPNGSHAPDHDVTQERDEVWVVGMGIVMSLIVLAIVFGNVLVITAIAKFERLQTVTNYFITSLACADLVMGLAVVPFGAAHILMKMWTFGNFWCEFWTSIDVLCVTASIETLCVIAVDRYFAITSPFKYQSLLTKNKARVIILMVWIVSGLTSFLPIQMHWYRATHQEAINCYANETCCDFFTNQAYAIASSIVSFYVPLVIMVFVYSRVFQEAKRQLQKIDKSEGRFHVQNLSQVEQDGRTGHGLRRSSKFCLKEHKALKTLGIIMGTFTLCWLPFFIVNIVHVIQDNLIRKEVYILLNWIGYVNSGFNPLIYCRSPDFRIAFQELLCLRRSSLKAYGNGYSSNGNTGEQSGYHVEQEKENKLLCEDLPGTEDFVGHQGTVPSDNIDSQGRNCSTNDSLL
# L3MBTL1 inh-2 – qHTS Assay for the Inhibitors of L3MBTL1: Hit Validation | Potency, µM, usual class: inhibitors | actives 91% (n = 500) | shares compounds with L3MBTL1 inh-1 | L3MBTL1 methyl-lysine binding inhibition, biochemical qHTS | AID 540279, 2011; further: nearly all actives have a fitted effect of over 70% in size
# AlphaScreen ctr2 – qHTS Assay for the Inhibitors of L3MBTL1: Hit Validationin AlphaScreen Counterscreen. shares compounds with L3MBTL1 inh-1. AlphaScreen counterscreen, signal inhibition. Potency, µM (top dose mostly 57.1 µM), most hits filed as inhibitors. 500 tested, under 10 active
# Numbers stand for hits; n = inactive; u = inconclusive; x = no result shown; [ ] = another dose, or the depositor's remark. Unless noted, the call rests on the fitted dose curve; in most records, active means well fitted curve in the direction sought with a large enough effect; inconclusive means small, poorly fitted or top-dose-only effect, or another doubt; inactive means no such curve, though single readings can be large; an effect the other way counts as inactive or inconclusive.
SMILES,Six1-Eya2 inh,L3MBTL1 inh-1,CtBP-E1A blk,Eya2 inh,B2AR arrestin,L3MBTL1 inh-2,AlphaScreen ctr2
O=C(N/N=C(\c1ccccc1)c1cccnc1)c1ccc(O)cc1,n,x,n,n,n,x,x
O=C(O)c1cc(-c2ccco2)nc2cc3ccccc3cc12,n,10µM,n,n,n,0.844,n
COc1ccccc1N1CCN(C(=O)c2ccc3nc(-c4ccco4)c(-c4ccco4)nc3c2)CC1,n,28.2µM,n,n,n,18.9,n
CCN(C(=O)c1cc2c(=O)[nH]c3ccc(C)cc3c2s1)c1ccc(OC)cc1,n,n,n,n,n,x,x
Cc1ccccc1NC(=O)c1nc2nccc(C)n2n1,x,n,x,n,n,x,x
N#Cc1c(NC(=O)CSc2ncnc3sccc23)oc(-c2ccco2)c1-c1ccco1,u,12.6µM,u,n[15.4 µM],n,16.8,n
CC(=O)Nc1ccc2ccccc2c1,n,x,n,n,n,x,x
CC(C)(CS(=O)(=O)[O-])NC(=O)CC[N+](C)(C)CCO,n,3.55µM,n,n,n,1.19,n
Cc1ccc(-c2nn3c(C)nnc3s2)cc1NC(=O)c1ccc(-c2cccc(Cl)c2)o1,n,22.4µM,n,n,n,7.52,n
O=C(Cc1ccc(S(=O)(=O)N2CCOCC2)s1)Nc1nc2c(s1)CCCC2,n,11.2µM,n,n,n,6.7,n
c1coc(-c2nc3ccccc3nc2-c2ccco2)c1,n,31.6µM,n,n,n,u,n
CCN(C(=O)CN1C(=O)NC2(CCc3ccccc32)C1=O)C1CCCCC1 (stereo unspecified),n,n,n,n,n,x,x
COCCCN(C(=O)c1cc(-c2ccco2)nc2ccccc12)c1c(N)n(Cc2ccccc2)c(=O)[nH]c1=O,n,31.6µM,n,n,n,18.9,n
CCOC(=O)c1cc(-c2ccc(N3CCOCC3)cc2)nn1-c1ccccc1C(=O)O,u,14.1µM,n,n,n,6.7,n
O=C(c1ccc(=O)oc1)N1CCCc2ccccc21,u,18µM,n,n,n,1.5,n
NC1=NC(=O)/C(=C/c2ccc(-c3ccc(S(N)(=O)=O)cc3)o2)S1,u,n,x,n,n,x,x
CSC[C@H]1CN(Cc2ccccc2)C(=O)[C@@H]1CC(=O)Nc1ccc(Br)cc1,n,x,n,x,x,x,x
Cn1c(N)c(C(=O)COC(=O)c2cc(-c3ccco3)nc3ccccc23)c(=O)n(Cc2ccccc2)c1=O,x,31.6µM,x,n,n,3.77,n
CCN1C(=NCCN2CCOCC2)N[C@@H](CCc2ccccc2)C(C(=O)OC)=C1C,x,x,x,n,n,x,x
CN1CCN(C2=C(NS(=O)(=O)c3cccs3)C(=O)c3ccccc3C2=O)CC1,n,n,n,n,n,x,x
COc1cc(/C=C2\CCCc3c2nc2ccccc2c3C(=O)O)cc(Br)c1O,u,x,u,n,n,x,x
C[C@@H](O)[C@H]1C(=O)N2C(C(=O)O)=C(SCCN=CN)C[C@H]12,x,x,x,n,x,x,x
O=C(Nc1cccc(S(=O)(=O)NC2=NCCCCC2)c1)c1cc(-c2ccco2)nc2ccccc12,n,35.5µM,n,n,n,2.99,n
COc1ccc(S(=O)(=O)Cc2ccc(C(=O)N3CCN(Cc4ccccc4)CC3)o2)cc1,n,n,n,n,n,x,x
CCOC(=O)N(C)c1c(CC)nc2c(OCc3cc(Cl)cc(Cl)c3)cccn12,n,x,n,x,x,x,x
CC1(C(=O)NS(=O)(=O)c2ccccc2Cl)CCN1C(=O)C1(c2ccc(Cl)cc2)CCC1 (stereo unspecified),n,x,n,x,x,x,x
CC(CNc1ccccc1O)C(=O)O (stereo unspecified),n,28.2µM,n,n,n,10.6,n
O=c1cc(OCc2ccccc2)cc[nH]1,n,28.2µM,n,n,n,5.97,n
CCN=C1S/C(=C\c2ccc(-c3cccc(C(=O)O)c3)o2)C(=O)N1CC,n,39.8µM,n,n,n,23.8,n
